According to article PMC11006913:
Numbering of substitutions follows the chain as printed.

Key:
Experiment in all cases: PBM; 200 nM protein, PBS
Conditions in all cases: dsDNA, one strand shown
SHOX [1] = molecular target: SHOX (Homo sapiens, UniProt O15266 103-189)
HOXB9 [2] = molecular target: HOXB9 (Homo sapiens, UniProt P17482 171-250)
SHOX [3] = molecular target: SHOX (Homo sapiens, UniProt O15266 103-189, R173C)
HOXB9 [4] = molecular target: HOXB9 (Homo sapiens, UniProt P17482 171-250, R186Q)
HOXA2 [5] = molecular target: HOXA2 (Homo sapiens, UniProt O43364 129-215, R185T)
HOXA2 [6] = molecular target: HOXA2 (Homo sapiens, UniProt O43364 129-215, R185K)
HOXA2 [7] = molecular target: HOXA2 (Homo sapiens, UniProt O43364 129-215, Y150S)
HOXA2 [8] = molecular target: HOXA2 (Homo sapiens, UniProt O43364 129-215)
PRRX1 [9] = molecular target: PRRX1 (Homo sapiens, UniProt P54821 80-166, F113S)
ALX3 [10] = molecular target: ALX3 (Homo sapiens, UniProt O95076 139-225)
PRRX1 [11] = molecular target: PRRX1 (Homo sapiens, UniProt P54821 80-166)
ALX4 [12] = molecular target: ALX4 (Homo sapiens, UniProt Q9H161 200-286)
PAX4 [13] = molecular target: T1, PAX4 (Homo sapiens, UniProt O43316 9-242, R200K)
T1 sequence: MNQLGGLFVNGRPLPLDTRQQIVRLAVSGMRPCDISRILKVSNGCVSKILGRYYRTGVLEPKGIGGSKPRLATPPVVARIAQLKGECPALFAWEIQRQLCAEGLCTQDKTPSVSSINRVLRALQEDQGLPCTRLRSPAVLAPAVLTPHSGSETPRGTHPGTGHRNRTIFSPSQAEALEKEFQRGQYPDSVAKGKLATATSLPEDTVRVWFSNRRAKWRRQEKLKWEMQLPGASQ

PAX4 [14] = molecular target: T2, PAX4 (Homo sapiens, UniProt O43316 9-242)
T2 sequence: T1 sequence with K192R

ALX4 [15] = molecular target: ALX4 (Homo sapiens, UniProt Q9H161 200-286, Q225E)
ALX1 [16] = molecular target: ALX1 (Homo sapiens, UniProt Q15699 118-204, L144V)
ALX3 [17] = molecular target: ALX3 (Homo sapiens, UniProt O95076 139-225, N203Q)
PAX4 [18] = molecular target: T3, PAX4 (Homo sapiens, UniProt O43316 9-242, R200Q)
T3 sequence: T1 sequence with K192Q

ALX1 [19] = molecular target: ALX1 (Homo sapiens, UniProt Q15699 118-204, L144R)
PAX4 [20] = molecular target: T4, PAX4 (Homo sapiens, UniProt O43316 9-242, F177V)
T4 sequence: T1 sequence with F169V, K192R

PAX4 [21] = molecular target: T5, PAX4 (Homo sapiens, UniProt O43316 9-242, F177Y)
T5 sequence: T1 sequence with F169Y, K192R

PROP1 [22] = molecular target: PROP1 (Homo sapiens, UniProt O75360 56-141)
PROP1 [23] = molecular target: PROP1 (Homo sapiens, UniProt O75360 56-141, R99H)
ALX3 [24] = molecular target: ALX3 (Homo sapiens, UniProt O95076 139-225, L168Q)
ALX3 [25] = molecular target: ALX3 (Homo sapiens, UniProt O95076 139-225, L168V)
PROP1 [26] = molecular target: PROP1 (Homo sapiens, UniProt O75360 56-141, F88S)
PAX4 [27] = molecular target: T6, PAX4 (Homo sapiens, UniProt O43316 9-242, R227W)
T6 sequence: T1 sequence with K192R, R219W

ALX1 [28] = molecular target: ALX1 (Homo sapiens, UniProt Q15699 118-204)
ALX3 [29] = molecular target: ALX3 (Homo sapiens, UniProt O95076 139-225, N203S)
ALX3 (Homo sapiens, UniProt O95076 139-225, N203S), sequence (O95076 139-225 N203S): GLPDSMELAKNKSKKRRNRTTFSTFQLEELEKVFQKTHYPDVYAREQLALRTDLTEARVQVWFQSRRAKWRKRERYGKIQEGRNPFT

SHOX (Homo sapiens, UniProt O15266 103-189), sequence (O15266 103-189): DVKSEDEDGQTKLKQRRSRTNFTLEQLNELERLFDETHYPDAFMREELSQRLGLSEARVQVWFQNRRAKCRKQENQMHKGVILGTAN
SHOX (Homo sapiens, UniProt O15266 103-189, R173C), sequence (O15266 103-189 R173C): as the sequence (O15266 103-189) above, with R71C counted along it
ALX3 (Homo sapiens, UniProt O95076 139-225), sequence (O95076 139-225): as the sequence (O95076 139-225 N203S) above, with S65N counted along it
PRRX1 (Homo sapiens, UniProt P54821 80-166), sequence (P54821 80-166): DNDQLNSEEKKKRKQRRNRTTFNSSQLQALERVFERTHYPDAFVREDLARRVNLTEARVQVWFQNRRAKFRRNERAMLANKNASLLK
PRRX1 (Homo sapiens, UniProt P54821 80-166, F113S), sequence (P54821 80-166 F113S): as the sequence (P54821 80-166) above, with F34S counted along it
ALX1 (Homo sapiens, UniProt Q15699 118-204, L144R), sequence (Q15699 118-204 L144R): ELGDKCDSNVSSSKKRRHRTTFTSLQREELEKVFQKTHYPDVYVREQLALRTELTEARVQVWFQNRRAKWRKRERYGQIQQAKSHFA
HOXA2 (Homo sapiens, UniProt O43364 129-215, Y150S), sequence (O43364 129-215 Y150S): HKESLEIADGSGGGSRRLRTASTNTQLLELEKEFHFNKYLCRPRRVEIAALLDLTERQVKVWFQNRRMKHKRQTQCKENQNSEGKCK
HOXA2 (Homo sapiens, UniProt O43364 129-215, R185T), sequence (O43364 129-215 R185T): as the sequence (O43364 129-215 Y150S) above, with S22Y, R57T counted along it
PROP1 (Homo sapiens, UniProt O75360 56-141, R99H), sequence (O75360 56-141 R99H): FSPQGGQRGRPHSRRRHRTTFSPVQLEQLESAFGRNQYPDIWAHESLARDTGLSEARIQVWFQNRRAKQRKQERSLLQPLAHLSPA
ALX3 (Homo sapiens, UniProt O95076 139-225, L168Q), sequence (O95076 139-225 L168Q): as the sequence (O95076 139-225 N203S) above, with L30Q, S65N counted along it
HOXA2 (Homo sapiens, UniProt O43364 129-215, R185K), sequence (O43364 129-215 R185K): as the sequence (O43364 129-215 Y150S) above, with S22Y, R57K counted along it
HOXA2 (Homo sapiens, UniProt O43364 129-215), sequence (O43364 129-215): as the sequence (O43364 129-215 Y150S) above, with S22Y counted along it
PROP1 (Homo sapiens, UniProt O75360 56-141, F88S), sequence (O75360 56-141 F88S): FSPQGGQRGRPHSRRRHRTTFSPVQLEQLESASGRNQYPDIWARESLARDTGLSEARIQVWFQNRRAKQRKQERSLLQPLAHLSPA
ALX1 (Homo sapiens, UniProt Q15699 118-204, L144V), sequence (Q15699 118-204 L144V): as the sequence (Q15699 118-204 L144R) above, with R27V counted along it
ALX3 (Homo sapiens, UniProt O95076 139-225, L168V), sequence (O95076 139-225 L168V): as the sequence (O95076 139-225 N203S) above, with L30V, S65N counted along it
PROP1 (Homo sapiens, UniProt O75360 56-141), sequence (O75360 56-141): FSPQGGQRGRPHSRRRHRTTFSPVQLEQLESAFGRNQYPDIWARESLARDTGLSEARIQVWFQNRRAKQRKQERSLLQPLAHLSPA
HOXB9 (Homo sapiens, UniProt P17482 171-250, R186Q), sequence (P17482 171-250 R186Q): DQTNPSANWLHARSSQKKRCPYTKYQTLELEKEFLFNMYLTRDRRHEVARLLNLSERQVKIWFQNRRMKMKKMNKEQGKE
ALX4 (Homo sapiens, UniProt Q9H161 200-286, Q225E), sequence (Q9H161 200-286 Q225E): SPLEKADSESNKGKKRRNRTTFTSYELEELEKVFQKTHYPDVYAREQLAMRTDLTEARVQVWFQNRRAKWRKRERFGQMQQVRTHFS
ALX4 (Homo sapiens, UniProt Q9H161 200-286), sequence (Q9H161 200-286): as the sequence (Q9H161 200-286 Q225E) above, with E26Q counted along it
HOXB9 (Homo sapiens, UniProt P17482 171-250), sequence (P17482 171-250): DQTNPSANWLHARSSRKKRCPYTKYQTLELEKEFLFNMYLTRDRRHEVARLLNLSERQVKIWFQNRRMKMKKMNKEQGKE
ALX3 (Homo sapiens, UniProt O95076 139-225, N203Q), sequence (O95076 139-225 N203Q): as the sequence (O95076 139-225 N203S) above, with S65Q counted along it
ALX1 (Homo sapiens, UniProt Q15699 118-204), sequence (Q15699 118-204): as the sequence (Q15699 118-204 L144R) above, with R27L counted along it

AATTAGGA
binding signal (SHOX [1]): 11.4 upbm affinity estimate (log intensity, higher = more binding, comparable within an allelic series)
binding signal (HOXB9 [2]): 10.3 upbm affinity estimate (log intensity, higher = more binding, comparable within an allelic series)
binding signal (SHOX [3]): 9.06 upbm affinity estimate (log intensity, higher = more binding, comparable within an allelic series)
binding signal (HOXB9 [4]): 10.2 upbm affinity estimate (log intensity, higher = more binding, comparable within an allelic series)

CCTTGCCC
binding signal (SHOX [1]): 7.09 upbm affinity estimate (log intensity, higher = more binding, comparable within an allelic series)
binding signal (HOXA2 [5]): 7.28 upbm affinity estimate (log intensity, higher = more binding, comparable within an allelic series)
binding signal (SHOX [3]): 7.14 upbm affinity estimate (log intensity, higher = more binding, comparable within an allelic series)
binding signal (HOXA2 [6]): 10.4 upbm affinity estimate (log intensity, higher = more binding, comparable within an allelic series)
binding signal (HOXA2 [7]): 10.4 upbm affinity estimate (log intensity, higher = more binding, comparable within an allelic series)
binding signal (HOXA2 [8]): 7.27 upbm affinity estimate (log intensity, higher = more binding, comparable within an allelic series)

AATAATAC
binding signal (SHOX [1]): 9.32 upbm affinity estimate (log intensity, higher = more binding, comparable within an allelic series)
binding signal (PRRX1 [9]): 10.6 upbm affinity estimate (log intensity, higher = more binding, comparable within an allelic series)
binding signal (ALX3 [10]): 10.3 upbm affinity estimate (log intensity, higher = more binding, comparable within an allelic series)
binding signal (PRRX1 [11]): 12.3 upbm affinity estimate (log intensity, higher = more binding, comparable within an allelic series)

CTAATTTA
binding signal (SHOX [1]): 11.5 upbm affinity estimate (log intensity, higher = more binding, comparable within an allelic series)
binding signal (ALX4 [12]): 13.7 upbm affinity estimate (log intensity, higher = more binding, comparable within an allelic series)
binding signal (PAX4 [13]): 11.7 upbm affinity estimate (log intensity, higher = more binding, comparable within an allelic series)
binding signal (PRRX1 [9]): 11.1 upbm affinity estimate (log intensity, higher = more binding, comparable within an allelic series)
binding signal (PAX4 [14]): 12.3 upbm affinity estimate (log intensity, higher = more binding, comparable within an allelic series)
binding signal (ALX4 [15]): 12.6 upbm affinity estimate (log intensity, higher = more binding, comparable within an allelic series)
binding signal (ALX1 [16]): 11.4 upbm affinity estimate (log intensity, higher = more binding, comparable within an allelic series)
binding signal (ALX3 [17]): 8.44 upbm affinity estimate (log intensity, higher = more binding, comparable within an allelic series)
binding signal (PAX4 [18]): 11.9 upbm affinity estimate (log intensity, higher = more binding, comparable within an allelic series)
binding signal (SHOX [3]): 9.2 upbm affinity estimate (log intensity, higher = more binding, comparable within an allelic series)
binding signal (ALX1 [19]): 11.1 upbm affinity estimate (log intensity, higher = more binding, comparable within an allelic series)
binding signal (PAX4 [20]): 10.6 upbm affinity estimate (log intensity, higher = more binding, comparable within an allelic series)
binding signal (ALX3 [10]): 12.3 upbm affinity estimate (log intensity, higher = more binding, comparable within an allelic series)
binding signal (PAX4 [21]): 11 upbm affinity estimate (log intensity, higher = more binding, comparable within an allelic series)
binding signal (PROP1 [22]): 11 upbm affinity estimate (log intensity, higher = more binding, comparable within an allelic series)
binding signal (PROP1 [23]): 10.8 upbm affinity estimate (log intensity, higher = more binding, comparable within an allelic series)
binding signal (ALX3 [24]): 10.2 upbm affinity estimate (log intensity, higher = more binding, comparable within an allelic series)
binding signal (ALX3 [25]): 9.6 upbm affinity estimate (log intensity, higher = more binding, comparable within an allelic series)
binding signal (PROP1 [26]): 7.64 upbm affinity estimate (log intensity, higher = more binding, comparable within an allelic series)
binding signal (PAX4 [27]): 11 upbm affinity estimate (log intensity, higher = more binding, comparable within an allelic series)
binding signal (ALX1 [28]): 12.1 upbm affinity estimate (log intensity, higher = more binding, comparable within an allelic series)
binding signal (ALX3 [29]): 8.54 upbm affinity estimate (log intensity, higher = more binding, comparable within an allelic series)
binding signal (PRRX1 [11]): 13.3 upbm affinity estimate (log intensity, higher = more binding, comparable within an allelic series)
